Drawing on PubChem BioAssay (NCI), this text covers growth for eight compounds.

The panel holds about 83,000 compounds, 20% with a hit somewhere; the sample as a whole holds those more often.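 Testing used 96-well plates and a 48-hour single-concentration exposure. Example: -40 means 40% of the starting cells died.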 Values without a mark were called inactive. Calls of active or inactive are those of the source. Rule for the calls: active = growth percent below 10; inactive = the rest.

Some test systems named below: SK-MEL-2 melanoma; EKVX NSCLC; SN12C renal; UO-31 renal; TK-10 renal; ACHN renal; CAKI-1 renal; A498 renal; CCRF-CEM leukemia; MOLT-4 leukemia; RPMI-8226 leukemia; OVCAR-8 ovarian; OVCAR-5 ovarian; OVCAR-4 ovarian; SK-OV-3 ovarian; IGROV1 ovarian; OVCAR-3 ovarian; HS 578T breast; NCI/ADR-RES ovarian.
Assay in all cases: NCI-60 one-dose screen, 48 h (100 = growth as untreated, 0 = no growth, -100 = all killed)
Common to all, as to conditions: 10 µM unless noted

As to `COc1cc2nc(Cl)nc(Nc3ccc(S(=O)(=O)Nc4nccs4)cc3)c2cc1OC`, the growth with SK-MEL-2 melanoma is 102%; with EKVX NSCLC, 93.9%; with SN12C renal, 95.7%; in the test on UO-31 renal it was 85.4%; in the test on TK-10 renal, 119%; in the test on ACHN renal it was 88.2%. For the same compound, the growth is 88.2% in the test with CAKI-1 renal; 136% in the test with A498 renal; 117% with CCRF-CEM leukemia; 99.3% in the test with MOLT-4 leukemia; 107% with RPMI-8226 leukemia; 97.3% in the test with OVCAR-8 ovarian. The growth in the test with OVCAR-5 ovarian is 111%; in the test on OVCAR-4 ovarian it was 103%; in the test on SK-OV-3 ovarian, 101%; with IGROV1 ovarian, 107%; in the test with OVCAR-3 ovarian, 116%; with HS 578T breast, 99.5%. Moreover, the growth in the test with NCI/ADR-RES ovarian was 104%.

As for `COc1ccc(Nc2nnc(SCc3ccccc3F)s2)cc1`, the growth with SK-MEL-2 melanoma is 82.9%; in the test on EKVX NSCLC it was 94.9%; in the test with SN12C renal it was 107%; with UO-31 renal it was 78.6%; in the test with TK-10 renal, 123%; in the test with ACHN renal, 106%. Besides, the growth in the test with CAKI-1 renal is 103%; in the test with A498 renal, 91.4%; in the test with CCRF-CEM leukemia, 76.4%; with MOLT-4 leukemia it was 94.8%; with RPMI-8226 leukemia it was 71.6%; with OVCAR-8 ovarian, 100%. The growth with OVCAR-5 ovarian was 92.8%; in the test on OVCAR-4 ovarian it was 99.4%; in the test on SK-OV-3 ovarian, 90.9%; in the test with IGROV1 ovarian, 8.8% (active); with HS 578T breast it was 98%; with NCI/ADR-RES ovarian it was 99.1%.

For `O=C1N=c2cc3c(cc2=C/C1=C/c1sc(=S)n(CCc2ccc(O)cc2)c1O)OCCO3`, the growth is 82.9% in the test with SK-MEL-2 melanoma; 61.3% in the test on EKVX NSCLC; 5.51% (active) in the test with SN12C renal; 71.1% with UO-31 renal; 90.3% with TK-10 renal; 6.54% (active) with ACHN renal. In addition, the growth was 59.7% in the test on CAKI-1 renal; 80.2% in the test with A498 renal; 40.9% with CCRF-CEM leukemia; 21.5% in the test on MOLT-4 leukemia; 33.4% in the test on RPMI-8226 leukemia; 28.6% in the test with OVCAR-8 ovarian. For the same compound, the growth in the test on OVCAR-5 ovarian was 64%; in the test on OVCAR-4 ovarian, 80.9%; with SK-OV-3 ovarian, 105%; with IGROV1 ovarian, 49%; in the test on OVCAR-3 ovarian it was 76.1%; in the test on HS 578T breast it was 74.9%. For the same compound, the growth in the test with NCI/ADR-RES ovarian is 64.7%.

Regarding `Cc1ccc(S(=O)(=O)n2cc(CNc3ccc(N4CCOCC4=O)cc3)c3ccccc32)cc1`, the growth in the test on SK-MEL-2 melanoma was 102%; in the test on EKVX NSCLC it was 98.5%; in the test with SN12C renal, 84.3%; in the test on UO-31 renal, 43.3%; in the test with TK-10 renal, 65.2%; with ACHN renal, 46.7%. In addition, the growth in the test with CAKI-1 renal is 30.4%; in the test with A498 renal it was -51.1% (active); in the test with CCRF-CEM leukemia, 53.5%; in the test with MOLT-4 leukemia it was 82.7%; in the test with RPMI-8226 leukemia it was 67.9%; in the test on OVCAR-8 ovarian, 81.7%. The growth in the test on OVCAR-5 ovarian was 30.1%; with OVCAR-4 ovarian, 62.3%; in the test with SK-OV-3 ovarian it was 87.4%; with IGROV1 ovarian, 67.5%; in the test with OVCAR-3 ovarian, 86.8%; in the test on HS 578T breast it was 89.6%. Also, the growth with NCI/ADR-RES ovarian was 78%.

For the compound `Cc1cc(O)c(C2=NN(c3ccc(S(N)(=O)=O)cc3)C(c3ccccc3Cl)C2)cc1Cl` (configuration not stated), the growth in the test with SK-MEL-2 melanoma is 25.2%; in the test on EKVX NSCLC it was -1.91% (active); in the test with SN12C renal it was 18.8%; in the test with UO-31 renal, 16.5%; with TK-10 renal it was 60.6%; in the test with ACHN renal, 15.7%. Further, the growth is -3.01% (active) in the test with CAKI-1 renal; 45.9% in the test on A498 renal; 9.09% (active) in the test with CCRF-CEM leukemia; -31.6% (active) in the test with MOLT-4 leukemia; 11% with RPMI-8226 leukemia; -14.5% (active) with OVCAR-8 ovarian. Besides, the growth was 18.1% with OVCAR-5 ovarian; 34.3% in the test on OVCAR-4 ovarian; 44.5% in the test on SK-OV-3 ovarian; 12.2% with IGROV1 ovarian; -13.1% (active) in the test with OVCAR-3 ovarian; -11% (active) in the test on NCI/ADR-RES ovarian.

On to `NC[C@H](O)c1ccc(O)c(O)c1`, for which the growth in the test on SK-MEL-2 melanoma is 110%; in the test with EKVX NSCLC, 113%; with SN12C renal, 85.4%; in the test on UO-31 renal, 103%; in the test on TK-10 renal, 97.7%; in the test with ACHN renal, 90.1%. The growth with CAKI-1 renal was 109%; in the test with A498 renal, 112%; in the test with CCRF-CEM leukemia, -46.2% (active); in the test on MOLT-4 leukemia, 115%; with RPMI-8226 leukemia it was 104%; in the test with OVCAR-8 ovarian, 96.3%. The growth with OVCAR-5 ovarian was 84.4%; in the test on OVCAR-4 ovarian, 123%; with SK-OV-3 ovarian it was 102%; with IGROV1 ovarian, 118%; in the test with HS 578T breast, 113%; in the test with NCI/ADR-RES ovarian, 92.1%.

As for `Cc1cccc(NC(=O)CSc2nc3ccccc3[nH]2)c1`, the growth with SK-MEL-2 melanoma was 109%; in the test on EKVX NSCLC, 93.4%; in the test on SN12C renal, 98.8%; in the test on UO-31 renal it was 75%; with TK-10 renal it was 106%; in the test on ACHN renal it was 97.5%. Moreover, the growth in the test on CAKI-1 renal was 82.6%; with A498 renal it was 53.4%; in the test on CCRF-CEM leukemia it was 102%; in the test on MOLT-4 leukemia, 102%; with RPMI-8226 leukemia it was 99.8%; in the test on OVCAR-8 ovarian, 103%. The growth in the test with OVCAR-5 ovarian is 106%; in the test with OVCAR-4 ovarian, 93.2%; in the test on SK-OV-3 ovarian, 95.9%; in the test with IGROV1 ovarian, 97.6%; in the test with OVCAR-3 ovarian, 107%; in the test on NCI/ADR-RES ovarian, 98.4%.

For the compound `COCCc1ccc(OCC(O)CNC(C)C)cc1` (configuration not stated), the growth is 108% with SK-MEL-2 melanoma; 96% in the test on EKVX NSCLC; 109% with SN12C renal; 79.4% with UO-31 renal; 110% in the test with TK-10 renal; 108% in the test on ACHN renal. Further, the growth in the test with CAKI-1 renal was 96.4%; in the test with A498 renal, 103%; with CCRF-CEM leukemia, 96%; in the test on MOLT-4 leukemia it was 91.4%; in the test with RPMI-8226 leukemia it was 98.1%; with OVCAR-8 ovarian, 101%. Also, the growth is 110% in the test with OVCAR-5 ovarian; 98.8% in the test on OVCAR-4 ovarian; 106% in the test with SK-OV-3 ovarian; 104% in the test on IGROV1 ovarian; 118% in the test with OVCAR-3 ovarian; 105% in the test on NCI/ADR-RES ovarian.
